The test system of test [1] is TRPC4 beta (transient receptor potential cation channel C4), mouse. Kind of test: activators of mouse TRPC4 channel, confirmation, cell-based, Fluo4 calcium, HEK293 TRPC4beta/mu-opioid, duplicates, 10 µM (AID 2426;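 active means fluorescence ratio normalized to control raised more than 50% in primary screen plus both repeat runs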). Particulars: Fluo4 calcium fluorescence, at 10 µM; active compounds read high.
The test system of test [2] is transient receptor potential cation channel C4 beta (TRPC4), mouse. The test is described as follows: activators of mouse TRPC4 channel, confirmation, cell-based, second round, Fluo4, HEK293 TRPC4beta/mu-opioid, 1 µM (AID 2461;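 active means primary screen active and over 50% activation in each of two duplicate runs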). The following applies: Fluo4 calcium fluorescence, at 1 µM; active compounds read high.
Test [3] deals with TRPC4 (transient receptor potential cation channel C4 beta), mouse. The test is described as follows: positive allosteric modulators of mouse TRPC4, confirmation, cell-based, second round, Fluo-4, HEK293 TRPC4beta/mu-opioid, 1 µM (AID 2554;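 active means primary screen hit whose fluorescence ratio, in both repeats, exceeds the weak agonist control mean by 3 SD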). Particulars: DAMGO EC20, Fluo-4 calcium flux, at 1 µM; active compounds read high.
Test [4] concerns TRPC4 beta (transient receptor potential cation channel C4), mouse. Kind of test: positive allosteric modulators of mouse TRPC4, confirmation, cell-based, Fluo-4, HEK293 TRPC4beta/mu-opioid (AID 2555;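 active means primary screen hit whose calcium fluorescence ratio, in both repeats, exceeds the weak agonist control mean by 3 SD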). The following applies: DAMGO EC20, Fluo-4 calcium flux, at 10 µM; active compounds read high. (A change in cytosolic calcium serves as a functional read-out for many receptors and channels.)

Test [5] deals with Short transient receptor potential channel 4 (Mus musculus) (UniProt Q9QUQ5). The test is described as follows: inhibitors of mouse TRPC4 channel, confirmation, cell-based, Fluo4, HEK293 TRPC4beta/mu-opioid (AID 2636). The following applies: DAMGO, Fluo4 calcium flux, at 10 µM; active compounds read high.
Test [6] has the same target. Kind of test: inhibitors of mouse TRPC4 channel, confirmation, cell-based, second round, Fluo4, HEK293 TRPC4beta/mu-opioid, 1 µM (AID 2637;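 active means calcium signal ratio cut to more than 3 SD under the fully stimulated control mean yet still positive, in both repeats and the primary screen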;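 on inhibition: percent of integrated ratio relative to wells lacking test compound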). The following applies: Fluo4 calcium flux, DAMGO, at 1 µM; active compounds read high.
Test [7] has the same target. The test is described as follows: mouse TRPC4 channel activators, dose response, cell-based, HEK293 TRPC4/mu-opioid, Fluo-4 calcium (AID 434937;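 active means primary screen activator hit with a dose response curve and TRPC4 channel activation at any tested dose; inactive means no activation, no dose response, or not a primary hit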).
The target is the same in test [8]. The test is described as follows: TRPC4 positive allosteric modulators, dose response, cell-based, HEK293 TRPC4/mu-opioid, Fluo-4 calcium, EC20 DAMGO (AID 434941;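 active means earlier screen potentiator hit that boosts the TRPC4 ion channel at some dose, with a dose response; inactive means no potentiation, no dose response, or not a prior hit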;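 further: calcium entry triggered by an EC20 dose of DAMGO at the co-expressed mu-opioid receptor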).
The target in test [9] is Short transient receptor potential channel 6 (Mus musculus) (UniProt Q61143). The test is described as follows: inhibition of mouse TRPC6 channel, confirmation, selectivity assay for TRPC4 inhibitor project, cell-based, HEK293, membrane potential dye, duplicate (AID 434948;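 active means active in primary screen and both duplicates, each dropping signal beyond three positive-control SD with fluorescence still positive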). The following applies: HEK293 TRPC6, membrane potential dye fluorescence, at 10 µM, stimulated with maximal-effect acetylcholine; active compounds read high.

For test [10] the target is unchanged. The test is described as follows: activation of mouse TRPC6 channel, confirmation, selectivity assay for TRPC4 activator project, cell-based, HEK293, membrane potential dye, duplicate (AID 434950;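 active means membrane potential signal rise above negative control mean plus 3 SD in both duplicates, also active in the earlier TRPC4 screen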). The following applies: HEK293 TRPC6, membrane potential fluorescence, at 10 µM; active compounds read high.
The target is the same in test [11]. The test is described as follows: TRPC6 potentiation by TRPC4 potentiator hits, confirmation, selectivity assay for TRPC4 potentiator project, HEK293 cells, membrane potential dye, duplicate (AID 434952;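 active means compound raising the membrane signal above positive-control mean plus 3 SD in both repeats, and a primary screen hit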). Particulars: HEK293 TRPC6, membrane potential dye fluorescence, at 10 µM, maximal acetylcholine added after compound; active compounds read high.
The target of test [12] is Short transient receptor potential channel 4 (Mus musculus) (UniProt Q9QUQ5). The test is described as follows: calcium flux activators in TRPC4/5HT1a cells, counter-screen for TRPC4 activator project, cell-based, second counter screen, HEK293 TRPC4/5HT1a, Fluo-4 (AID 434977;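 active means calcium signal rise above buffer-control mean plus 5 SD in both duplicates, and also a hit in the primary screen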). The following applies: Fluo-4 calcium flux, at 10 µM; active compounds read high.
Test [13] in a line: calcium flux inhibitors in TRPC4/5HT1a cells, confirmation, counter-screen for TRPC4 inhibitor project, cell-based, second counter screen, HEK293 TRPC4/5HT1a, Fluo-4 (AID 434978;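 active means primary screen active whose calcium signal fell more than 3 SD beyond the full-serotonin control mean in both duplicate plates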;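 on outcome: serotonin given first at submaximal then at maximal dose after compound preincubation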). Particulars: Fluo-4 calcium flux, at 10 µM, serotonin added to trigger calcium flux; active compounds read high.
For test [14], the system named is TRPC4 (mouse), co-expressed with 5HT1a in HEK293. Kind of test: calcium flux potentiators in TRPC4/5HT1a cells, confirmation, counter-screen for TRPC4 potentiator project, cell-based, second counter screen, HEK293 TRPC4/5HT1a, Fluo-4 (AID 434979;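 active means signal rise over 3 SD above mean of control wells given weak agonist, in both repeats and first screen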). Particulars: Fluo-4 calcium flux, at 10 µM, serotonin added at its EC20 dose; active compounds read high.
Test [15] can be described thus: calcium flux activation in mu-opioid HEK293 cells, confirmation, counter-screen for TRPC4 activator project, cell-based, HEK293 mu-opioid receptor line (AID 449723;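 active means hit in primary screen, with calcium signal over 5 SD above buffer well mean in both duplicates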;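 further: counter screen cells carry the mu-opioid receptor alone and lack TRPC4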). The following applies: Fluo-4 calcium fluorescence, at 10 µM; active compounds read high.
The nature of test [16]: calcium flux enhancement in mu-opioid HEK293 cells, confirmation, counter-screen for TRPC4 allosteric potentiator project, cell-based, HEK293 mu-opioid receptor line (AID 449724;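 active means calcium signal rise more than 3 SD above the low-dose agonist control mean, in both duplicate plates and the primary screen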;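 further: HEK293 cells carrying mu-opioid receptor only with no TRPC4 channel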). The following applies: Fluo-4 calcium flux, at 10 µM, compound added before EC20 DAMGO stimulus; active compounds read high.

Structures are written as SMILES. For part of these data: Measured potencies and affinities stand elsewhere. Calls of active or inactive are those of the source.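 How the source made its calls, unless noted: active means calcium signal cut by more than 3 SD below the full-agonist control yet still positive, in both repeats and the earlier primary screen; inactive means the rest.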

Short transient receptor potential channel 4 (Mus musculus), sequence (Q9QUQ5 whole entry, looked up): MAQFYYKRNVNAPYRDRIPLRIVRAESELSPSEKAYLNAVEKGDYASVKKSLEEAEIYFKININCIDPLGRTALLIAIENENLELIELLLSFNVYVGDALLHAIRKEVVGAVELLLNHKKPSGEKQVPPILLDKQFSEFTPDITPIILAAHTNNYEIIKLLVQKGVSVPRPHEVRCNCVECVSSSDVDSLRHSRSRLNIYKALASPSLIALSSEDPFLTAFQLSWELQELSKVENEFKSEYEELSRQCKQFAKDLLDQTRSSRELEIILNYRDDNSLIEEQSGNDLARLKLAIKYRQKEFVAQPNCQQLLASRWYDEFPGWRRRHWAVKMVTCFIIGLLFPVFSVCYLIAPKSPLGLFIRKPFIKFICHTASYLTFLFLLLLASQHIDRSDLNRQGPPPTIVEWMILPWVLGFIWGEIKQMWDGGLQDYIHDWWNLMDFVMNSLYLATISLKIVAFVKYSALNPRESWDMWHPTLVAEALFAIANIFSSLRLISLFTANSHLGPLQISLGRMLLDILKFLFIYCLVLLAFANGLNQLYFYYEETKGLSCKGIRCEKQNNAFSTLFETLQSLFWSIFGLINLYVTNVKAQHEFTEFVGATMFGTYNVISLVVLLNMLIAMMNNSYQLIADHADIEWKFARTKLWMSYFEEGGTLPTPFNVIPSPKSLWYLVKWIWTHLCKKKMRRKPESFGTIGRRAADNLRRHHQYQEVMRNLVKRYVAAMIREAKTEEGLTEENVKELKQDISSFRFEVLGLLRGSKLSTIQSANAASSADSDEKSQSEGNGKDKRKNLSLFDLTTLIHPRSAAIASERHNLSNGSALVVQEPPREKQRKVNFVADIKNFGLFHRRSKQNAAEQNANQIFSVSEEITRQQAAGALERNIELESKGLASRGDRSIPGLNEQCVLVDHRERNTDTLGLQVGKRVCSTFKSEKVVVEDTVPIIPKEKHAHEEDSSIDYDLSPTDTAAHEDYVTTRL
Short transient receptor potential channel 6 (Mus musculus), sequence (Q61143 whole entry, looked up): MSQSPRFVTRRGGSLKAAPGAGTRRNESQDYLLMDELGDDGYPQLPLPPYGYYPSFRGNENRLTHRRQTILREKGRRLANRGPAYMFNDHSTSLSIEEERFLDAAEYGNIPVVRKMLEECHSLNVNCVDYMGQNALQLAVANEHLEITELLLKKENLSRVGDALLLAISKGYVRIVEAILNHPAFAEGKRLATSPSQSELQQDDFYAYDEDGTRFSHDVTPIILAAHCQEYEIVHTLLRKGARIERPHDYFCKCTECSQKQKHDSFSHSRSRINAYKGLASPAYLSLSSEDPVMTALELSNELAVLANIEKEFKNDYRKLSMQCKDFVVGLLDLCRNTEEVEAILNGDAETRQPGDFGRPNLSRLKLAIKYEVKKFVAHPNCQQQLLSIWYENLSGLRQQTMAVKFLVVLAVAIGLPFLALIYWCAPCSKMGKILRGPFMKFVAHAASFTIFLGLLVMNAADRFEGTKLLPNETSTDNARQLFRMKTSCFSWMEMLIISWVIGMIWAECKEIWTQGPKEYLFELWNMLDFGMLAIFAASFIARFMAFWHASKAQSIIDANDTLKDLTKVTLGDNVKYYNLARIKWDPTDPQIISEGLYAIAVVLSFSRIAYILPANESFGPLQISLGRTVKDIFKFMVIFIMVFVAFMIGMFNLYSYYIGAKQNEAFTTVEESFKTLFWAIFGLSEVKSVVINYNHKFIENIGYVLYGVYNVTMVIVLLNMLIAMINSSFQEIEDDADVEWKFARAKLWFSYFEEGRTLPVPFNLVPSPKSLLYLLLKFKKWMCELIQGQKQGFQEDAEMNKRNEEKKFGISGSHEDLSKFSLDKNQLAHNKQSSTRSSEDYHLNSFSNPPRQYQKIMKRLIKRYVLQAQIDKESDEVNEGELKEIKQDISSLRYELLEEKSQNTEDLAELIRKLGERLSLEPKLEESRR

Broadly, the inhibition is the relative decrease from the control value, in per cent. For `CCOC(=O)C1(Cc2cccc(OC)c2)CCN(Cc2cccc(O)c2)CC1`, the outcome in test [1], in [2], in test [3], in test [4], in [7] and in test [8] was inactive. The compound was classed as inactive in test [9], in [10], in test [11], in test [12], in [13] and in test [14]. The outcome in [15] and in [16] was inactive. The figures for the inhibition in test [5] and in test [6] were 84% (active) and 43% (active), respectively.
Turning to `CCOCc1cn(CC(=O)c2ccc(Cl)cc2)c(C)nc1=N`, the outcome in [1], in test [2], in test [3], in [4], in test [7] and in test [8] was inactive. The compound was called inactive in test [9], in test [10], in test [11], in test [12], in test [14] and in test [15]. For the same compound, the outcome in test [16] was inactive. Further, the figures for the inhibition in [5], in test [6] and in test [13] were 97% (active), 72% (active) and 13% (active), respectively.
On to `CCCCN(Cc1ccccc1)C(=O)C1CCN(Cc2sccc2C)CC1`, for which the outcome in test [1], in [2], in test [3], in test [4], in [7] and in test [8] was inactive. Further, the compound was called inactive in test [9], in [10], in test [11], in test [12], in [14] and in test [15]. Besides, the result in test [16] was inactive. Besides, the inhibition was 90% (active) in [5], 46% (active) in test [6] and 32.5% (active) in [13].
Take `Cc1cc(Nc2ccccc2)nc2cc(O)ccc12`: the outcome in test [1], in [2], in test [3], in test [4], in test [7] and in test [8] was inactive. In addition, the compound was called inactive in test [9], in [10], in [11], in test [12], in test [14] and in test [15]. The outcome in test [16] was inactive. Moreover, the inhibition in test [5] was 93% (active); in test [6], 52% (active); in test [13] it was 14.4% (active).
Turning to `Cc1cc(Nc2ccc(C)c(C)c2)c2ccccc2n1`, the outcome in test [1], in [2], in test [3], in test [4], in test [7] and in test [8] was inactive. Also, the outcome in [10], in test [11], in test [12], in test [14], in test [15] and in [16] was inactive. Further, the inhibition was 99% (active) in test [5], 42% (active) in [6], 35.5% (active) in test [9] and 30.8% (active) in [13].
On to `COc1ccc2nc(NCc3ccccc3)[nH]c2c1`, for which the outcome in [1], in test [2], in test [3], in test [4], in test [7] and in test [8] was inactive. Moreover, the compound was classed as inactive in [9], in test [10], in test [11], in test [12], in test [14] and in test [15]. Besides, the outcome in [16] was inactive. In addition, the inhibition in test [5] is 94% (active); in test [6], 50% (active); in test [13], 23.6% (active).
In the case of `Cc1ccc(/C=C2\SC(=S)N(C(Cc3ccccc3)C(=O)O)C2=O)cc1` (stereo not given), the outcome in test [1], in [2], in test [3], in test [4], in test [5] and in [6] was inactive. The result in test [7], in test [8], in test [9], in test [10], in test [11] and in test [12] was inactive. The outcome in test [14], in test [15] and in test [16] was inactive. Also, in test [13], the inhibition was 18.3% (active).
For the compound `CC(C)(C)NCc1ccccc1OCc1cccs1`, the outcome in test [1], in test [2], in [3], in test [4], in [7] and in test [8] was inactive. The call in [10], in [11], in test [12], in [14], in test [15] and in test [16] was inactive. Further, the inhibition was 95% (active) in test [5], 45% (active) in test [6], 15% (active) in [9] and 17.5% (active) in [13].
For the compound `COc1ccc(Nc2nc(NCC3CCCO3)c3ccccc3n2)c(OC)c1` (stereo not given), the result in [1], in test [2], in test [3], in test [4], in test [7] and in test [8] was inactive. In addition, the compound was classed as inactive in test [10], in test [11], in test [12], in test [14], in [15] and in [16]. Besides, the inhibition in test [5] is 93% (active); in test [6], 50% (active); in test [9], 5.5% (active); in test [13], 41.4% (active).
Regarding `COc1cccc(C(CNC(=O)C(c2ccccc2)c2ccccc2)N(C)C)c1` (stereo not given), the result in test [1], in test [2], in test [3], in test [4], in test [6] and in test [7] was inactive. In addition, the result in test [8], in test [9], in [10], in test [11], in [12] and in test [13] was inactive. The outcome in [14], in [15] and in test [16] was inactive. Further, in test [5], the inhibition is 89% (active).
Consider `CCCN(c1nc(C)cc(OC)n1)S(=O)(=O)c1ccccc1`, for which the outcome in [1], in test [2], in [3], in [4], in test [6] and in test [7] was inactive. Moreover, the outcome in test [8], in test [9], in test [10], in [11], in test [12] and in test [14] was inactive. In addition, the outcome in test [15] and in test [16] was inactive. For the same compound, the inhibition in [5] is 59% (active); in [13], 25.2% (active).
On to `COc1ccc(Cl)cc1N/C(N)=N/c1nc(C)cc(C)n1`, for which the outcome in test [1], in test [2], in [3], in test [4], in test [7] and in test [8] was inactive. For the same compound, the compound was classed as inactive in test [10], in test [11], in [12], in test [14], in [15] and in [16]. Moreover, the inhibition in [5] is 94% (active); in test [6] it was 53% (active); in test [9], 58% (active); in test [13] it was 15.3% (active).
Turning to `CC(C)CN(CC(C)C)c1nc(N)c(C#N)c(CC#N)c1C#N`, the outcome in test [1], in test [2], in test [3], in test [4], in [6] and in [7] was inactive. For the same compound, the result in test [8], in [9], in test [10], in test [11], in [12] and in test [14] was inactive. The result in test [15] and in [16] was inactive. For the same compound, the inhibition in test [5] is 85% (active); in test [13], 39.2% (active).
`CC1(C)CC2CC(C)(CN2CC(O)COc2ccccc2)C1` (stereo not given): the outcome in test [1], in test [2], in test [3], in test [4], in [6] and in test [7] was inactive. Further, the result in test [8], in [9], in [10], in test [11], in [12] and in test [13] was inactive. Moreover, the result in [14], in [15] and in [16] was inactive. For the same compound, the inhibition in [5] was 86% (active).
As for `CN1CCCCc2c1nc1ccccc1c2N` (tested in a mixture with another compound), the outcome in [1], in test [2], in test [3], in test [4], in test [7] and in [8] was inactive. Besides, the outcome in test [10], in test [11], in test [12], in test [14], in test [15] and in test [16] was inactive. Moreover, the inhibition in test [5] is 95% (active); in test [6], 83% (active); in [9], 27% (active); in [13] it was 12.4% (active).

The record behind these values is PubChem BioAssay.
